# Measured values from PubChem BioAssay (NCI).
# The panel holds about 83,000 compounds, 20% with a hit somewhere; the sample as a whole holds those more often.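 Results are percent growth after 48 hours of single-concentration exposure. 100 means growth as in untreated cells, lower positive values show inhibition; negative values down to -100 show cell death.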 Unmarked numbers belong to inactive results. Active and inactive are the calls of the source. The calls were made as follows: active = growth percent below 10; inactive = the rest.
# Tested on: HOP-62 NSCLC
# Assay: NCI-60 one-dose screen, 48 h (100 = growth as untreated, 0 = no growth, -100 = all killed)
# Conditions: 10 µM unless noted
row,SMILES,growth
1,C[PH+](c1nc2ccccc2nc1[PH+](C)C(C)(C)C)C(C)(C)C.C[PH+](c1nc2ccccc2nc1[PH+](C)C(C)(C)C)C(C)(C)C.[Au+].[Cl-] (stereo not given),-94.3% (active)
2,CN(C)CCNC(=O)c1cc2c3cc(Cl)ccc3[nH]c2c2ncccc12,24.4%
3,CNC(=O)c1ccccc1Oc1nc(Nc2cc(OC)c(OC)c(OC)c2)ncc1Br,49.7%
4,O=C(c1ccccc1)c1ccc(C2CCCCC2)cc1,98.5%
5,CCCCCCCC[C@@H]1N[C@@H](C(=O)OC)Cc2c1[nH]c1ccccc21,103%
6,Cc1cc(N2CCCCC2)cc(C)c1-c1csc(NC(=O)c2ccncc2)n1,62.5%
7,Cc1nc2sc(C(=O)Nc3ccc(Br)cc3)c(N)c2cc1C(O)c1ccccc1 (stereo not given),67.5%
8,CCN(CC)CC(O)COc1c(Br)c(Br)c(Br)c2c1OC(C)(C)C2 (stereo not given),96.8%
9,Cc1cccc(CNc2c3ccccc3nc3ccccc23)c1,40.4%
10,Fc1cc2c(cc1Cl)N(c1ncnc3ccc(-c4ccc5n[nH]nc5c4)cc13)CC2,72.3%
11,CC/C(=C(/c1ccc(Cl)cc1)c1ccc(OCCN(C)C)cc1)c1ccc(Cl)cc1,78.5%
12,Cn1cc(-c2nonc2-c2cn(C)c3ccccc23)c2ccccc21,21.2%
13,COC12C=C/C(=C(/C(=O)OCc3ccncc3)C(=O)CCCCCCCCC3(OC)C=C/C(=C(/C(=O)OCc4ccncc4)C(=O)CCCCCCCC1)O3)O2,16.7%
14,COc1cc2ncnc(Nc3ccc(F)c(Cl)c3)c2cc1OCC(=O)N1CCN(c2ccccc2)CC1,103%
15,COc1ccc(/C=C(\C#N)n2nnc3cc(Cl)ccc32)cc1,40.8%
16,COc1ccc(C(=O)/C=C/c2c(C(F)(F)F)nc3ccccn23)cc1OC,11.1%
17,CCN(C)S(=O)(=O)Nc1cccc(Nc2ncnc3cc(NC(=O)CCl)ccc23)c1Cl,-50.1% (active)
18,Cc1c2cnccc2c(C)c2c1c1cc(C#N)ccc1n2C,-25.5% (active)
19,CN(C)CC(C)(C)C(=O)/C=C/c1ccccc1,12.3% [25 µM]
20,O=CN1N=C(c2cccc(Nc3ccnc4cc(Cl)ccc34)c2)CC1c1ccccc1 (stereo not given),37.2%

row,SMILES,growth
1,O=C(Nc1ccc(Oc2cccc(Cl)c2)c(Cl)c1)c1cnccn1,41%
2,O=c1[nH]c(Cc2nc3ccccc3s2)nc2cc(Br)ccc12,37.6%
3,C#CCNC(=O)[C@H](CC)[C@H]1CC[C@H](C)[C@H]([C@@H](C)[C@H](O)[C@H](C)C(=O)[C@H](CC)C2O[C@]3(C=CC(=O)[C@]4(CC[C@@](C)([C@H]5CC[C@](O)(CC)[C@H](C)O5)O4)O3)[C@H](C)C[C@@H]2C)O1 (stereo not given in full),61.8%
4,O=C(Nc1ccc(Oc2cccc(F)c2)c(Cl)c1)c1cccnc1,34%
5,CS(=O)(=O)Nc1cc(-c2ccc3ncnc(Nc4ccc5c(cnn5Cc5ccc(F)cc5)c4)c3c2)cnc1Cl,43.5%
6,COC1=CC(c2ccc[nH]2)=N/C1=C\c1[nH]c(C)c(C)c1CCC(=O)OCc1ccccc1,-3% (active)
7,CC(C)(C)CC(C)(C)NC(=O)Nc1ncccc1OCc1ccccc1,97.1%
8,Nc1nc2ccccc2c2c1S(=O)(=O)c1ccc(Cl)cc1C2=O,30.2%
9,CCOC(=O)C/C(=N\Nc1cc(=O)[nH]c2ccc(Br)cc12)C(=O)OCC,95.9%
10,COc1cc(-c2csc(NC(=O)c3ccc(N4CCOCC4)c(C(F)(F)F)c3)n2)cc(OC)c1OC,34.2%
11,Oc1c(Br)cc(Br)c2ccc(Cn3cc(-c4ccc(C(F)(F)F)cc4)nn3)nc12,98.9%
12,C#CCOc1ccc2ncnc(Nc3ccc(NC(=O)C=C)cc3)c2c1,78.5%
13,CCn1cc(C(=O)O)c(=O)c2cc(F)c(N3CCN(CC(=O)Nc4ccc(S(=O)(=O)Nc5nccc(C)n5)cc4)C(C)C3)c(F)c21 (stereo not given),103%
14,O=C(Nc1cccc(-c2ccc(N3CCOCC3)nn2)c1)Nc1cccc(C(F)(F)F)c1,76.8%
15,CSc1nc2ncc([N+](=O)[O-])c(=O)n2[nH]1,98.8%
16,COc1cc2ncnc(Nc3ccc(S(=O)(=O)Nc4cc(C)on4)cc3)c2cc1OCCCN1CCN(c2ccc(F)cc2)CC1,92.2%
17,O=S(=O)(NCCNc1nccc(-c2c(-c3ccc(F)c(O)c3)nc3occn23)n1)c1ccc(Cl)cc1,101%
18,Nc1ncnc2c1N=C(c1ccc(Br)cc1)CC(c1cccc(Nc3ccnc4cc(C(F)(F)F)ccc34)c1)N2 (stereo not given),60.1%
19,Nc1ncc(-c2ccc3ncnc(Nc4cccc(Cl)c4)c3c2)cn1,37.8%
20,O=C(Nc1ccccc1)Nc1ncnc2c1ncn2-c1ccc(Cl)cc1,75.4%
